Hits are enriched below; roughly 7.3% of the tested compounds scored in any of these assays.
Rab9 promoter act – activators of Rab9 promoter; Huh7 Rab9 promoter-luciferase reporter, luminescence, 24 h; Potency, µM (doses to about 9.22 µM), actives largely listed as activators; 2.8% of 320,000 active; note: nearly all actives have a fitted effect of over 60% in size
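Promoter activation is measured as luciferase luminescence in Huh7 cells stably transfected with a Rab9 promoter–luciferase construct, following 24 h compound exposure at 37 °C and 10 min reagent incubation at ambient temperature.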
Luc counter – blocks Kinase-Glo luciferase, a counter-screen artifact | Kinase-Glo luciferase, ATP luminescence, 8 min | Potency, µM (top dose mostly 38.3 µM), most hits filed as inhibitors | 0.28% of 200,000 active | AID 1379; note: nearly all actives have a fitted effect of over 60% in size
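Substrate mix (final 50 mM imidazole pH 7.2, 50 mM KCl, 7 mM MgCl2, 10 uM ATP, 0.01% Tween 20, 0.05% BSA) plus pin-tool compound, then Kinase-Glo detection mix; 8 min ambient, luminescence read.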
SMN2 splice enh – enhancers of SMN2 splice variant expression; HEK293 SMN2-luciferase splicing reporter, luminescence, 30-36 h; Potency, µM (series often up to 46.1 µM), usual class: activators; 2.8% of 210,000 active; note: nearly all actives have a fitted effect of over 55% in size
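HEK293 cells carry an SMN2 […]–luciferase reporter in which exon 7 inclusion puts luciferase in frame. Cells were plated 10-12 h before compound addition, then incubated 30-36 h at 37C. ONE-Glo luminescence was read; sodium butyrate at 4.5 mM final served as control.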
NPC1 prom act – activates the NPC1 promoter; Huh7 NPC1 promoter luciferase reporter, 24 h; Potency, µM (top dose mostly 9.22 µM), usual class: activators; 2.4% of 320,000 active; note: nearly all actives have a fitted effect of over 60% in size
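Stable NPC1-promoter luciferase Huh7 line; cpd (DMSO) 24 h, 37 °C, 5% CO2; Amplite luciferase reagent 10 min RT; luminescence readout. qHTS format.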
FLuc modulator – counter-screen for miR-21 project: firefly luciferase inhibitors or activators; 6.9% of 360,000 active; Potency, µM (series often up to 57.5 µM), actives largely listed as inhibitors; purified FLuc, Km substrates, luminescence inhibition; P08659; note: nearly all actives have a fitted effect of over 55% in size
Target sequence (P08659 whole entry, looked up): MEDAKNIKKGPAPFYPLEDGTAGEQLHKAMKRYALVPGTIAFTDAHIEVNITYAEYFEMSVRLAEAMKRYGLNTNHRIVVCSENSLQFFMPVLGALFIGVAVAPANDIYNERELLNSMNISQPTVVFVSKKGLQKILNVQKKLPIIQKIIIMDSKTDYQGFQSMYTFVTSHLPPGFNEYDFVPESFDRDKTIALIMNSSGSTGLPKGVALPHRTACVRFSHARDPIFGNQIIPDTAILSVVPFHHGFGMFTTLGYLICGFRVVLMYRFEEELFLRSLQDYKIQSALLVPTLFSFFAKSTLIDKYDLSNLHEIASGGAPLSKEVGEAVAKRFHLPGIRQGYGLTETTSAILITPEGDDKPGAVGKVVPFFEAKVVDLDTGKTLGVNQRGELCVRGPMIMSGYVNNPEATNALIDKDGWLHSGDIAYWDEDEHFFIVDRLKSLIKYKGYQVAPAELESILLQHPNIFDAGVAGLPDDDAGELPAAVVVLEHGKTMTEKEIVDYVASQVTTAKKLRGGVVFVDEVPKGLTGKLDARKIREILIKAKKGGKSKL
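Purified P. pyralis luciferase (10nM final) with 10uM D-luciferin and 10uM ATP (Km levels) in 50mM Tris acetate pH 7.5, 10mM Mg acetate, 0.01% Tween-20, 0.05% BSA; qHTS 6-point titration, ~60 µM downward; luminescence read.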
ELG1 genotox – genotoxicity induction in ELG1-luciferase HEK293T cells; Potency, µM (doses to about 46 µM), hits mostly activators; 1.3% of 330,000 active; HEK293T ELG1-luciferase reporter, luminescence, 16 h; note: nearly all actives have a fitted effect of over 60% in size
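After overnight (16 hr) compound treatment at 37 °C, ELG1-luciferase HEK293T cells were lysed with ONE-Glo; luminescence quantified 30 min later at room temperature.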
Numbers stand for hits; - = inactive; ? = inconclusive; . = no result shown; [ ] = another dose, or the depositor's remark. Calls come from the whole dose curve; as a rule, active = well fitted curve in the direction sought with a large enough effect; inconclusive = small, poorly fitted or top-dose-only effect, or another doubt; inactive = no such curve, though single readings can be large; an effect the other way counts as inactive or inconclusive.

SMILES | Rab9 promoter act | Luc counter | SMN2 splice enh | NPC1 prom act | FLuc modulator | ELG1 genotox
CCN(CC)c1ccc(/C=C/C(=O)c2ccc(Br)cc2)cc1 | - | - | - | - | 17µM | -
COc1ccc(C(=O)Nc2ccccc2C(=O)N2CCCCCC2)cc1 | - | . | . | ? | - | -
CCN(C(=O)CCNC(=O)Cn1cnc2ccccc2c1=O)c1cc(OC)ccc1OC | . | . | - | . | - | .
Cc1cc(NC(=O)COC(=O)C2CC2)ccc1Br | - | . | . | - | 8.49µM | -
CN(C)S(=O)(=O)c1cccc(C(=O)Nc2ccccc2)c1 | - | - | - | - | ? | -
COc1cccc(NC(=O)c2c(C)nn(-c3ccccc3)c2Cl)c1 | ? | . | . | - | 17µM | -
O=C(O)COc1ccccc1/C=N/NC(=O)c1cc(-c2ccccc2)nc2ccccc12 | - | . | . | - | 2.69µM | -
COc1cccc(OCc2cc(C(=O)N3CCN(c4ccccc4O)CC3)no2)c1 | 3.2µM | . | . | 2.8µM | 12µM | ?
O=C(Nc1ccc2nc(-c3cccnc3)[nH]c2c1)C1CCCCC1 | - | - | - | - | 12µM | -
CC(C)n1nnnc1SCC(=O)Nc1ccc2c(c1)OCCO2 | ? | . | . | 3.2µM | 17µM | ?
CCn1ccc(C(=O)NC2=NCCS2)n1 | - | - | - | - | - | -
S=C(NCc1ccccn1)Nc1ccc(Br)cc1Cl | 3.16µM | - | 11.2µM | - | ? | ?
CCOC(=O)c1cc(OC(=O)c2ccccc2F)n(-c2ccccc2)n1 | . | . | - | . | - | .
Cc1ccc(C(=O)N/N=C/C2=Cc3ccccc3OC2C)cc1 (centres undefined) | - | - | ? | - | 3.01µM | -
COc1ccc(NC(=O)C(C)n2nc(-c3cc(C)ccc3C)c3c(c2=O)CCCC3)cc1 (centres undefined) | . | . | - | . | - | .
Cc1cc(N2CCOCC2)nc2ccc(NC(=O)CCC(=O)N3CCN(c4ccccc4F)CC3)cc12 | 4µM | . | . | ? | 6µM | ?
COc1ccc(/C=C2\CCc3ccccc3C2=O)cc1CN1CCOCC1 | - | . | . | - | 7.57µM | ?
CNC1=C(Br)C(=O)c2ccncc2C1=O | . | - | - | . | . | .
O=C(O)c1ccc(NC2=C/C(=N/S(=O)(=O)c3ccccc3)c3ccccc3C2=O)cc1 | - | - | - | - | 15µM | -
Brc1ccc(-c2noc(COc3ccc4c(c3)CCC4)n2)o1 | - | - | - | - | ? | ?
COc1ccc(OC)c(CNC(=O)c2ccc(NC(=O)c3nsc4ccccc34)cc2)c1 | . | . | . | . | 6.7µM | .
c1cncc(-c2nn[nH]n2)c1 | - | - | - | - | - | -
CCc1ccc2oc(-c3ccc(C)c(NC(=O)c4cc([N+](=O)[O-])ccc4N4CCOCC4)c3)nc2c1 | . | . | - | . | 1.7µM | .
O=C(c1cnc(-c2ccc(Cl)cc2)s1)c1ccc(Cl)cc1Cl | - | - | - | - | - | -
Br/C(=N\Nc1nn[nH]n1)c1ccncc1 | . | -[7.66 µM] | -[9.22 µM] | . | . | .
SMILES | Rab9 promoter act | Luc counter | SMN2 splice enh | NPC1 prom act | FLuc modulator | ELG1 genotox
COc1ccc(-c2cc(-c3ccccc3O)[nH]n2)cc1 | 3.16µM | . | . | 1.78µM | 0.849µM | ?
O=c1nc(/C=C/c2ccc(O)c(O)c2)oc2ccccc12 | ? | . | . | ? | 8.49µM | 20.6µM
COc1ccc2c(c1)c1c(c(=O)n(-c3ccc(C)cc3)c(=O)n1CC(=O)N1CCCC1)n2C | . | . | . | . | - | .
O=c1[nH]c(S)c(/C=C2\C=Nc3ccccc32)s1 | - | . | . | - | 15µM | -
COc1ccc(NC(=O)c2cc(-c3ccco3)on2)cc1OC | - | . | . | - | - | ?
O=c1[nH]cnc2cc(-c3ccccc3)sc12 | ? | - | ? | 3.5µM | 12µM | ?
C[C@]12CC[C@@H](O)C[C@@H]1CC[C@@H]1[C@@H]2CC[C@]2(C)C=CC[C@@H]12 | . | . | - | . | . | .
Cc1oc(-c2cccc(Cl)c2)nc1CSc1nc2ncccc2[nH]1 | . | . | . | . | - | .
CCOc1ccc(C(=O)Nc2cc(-c3nc4ccccc4[nH]3)ccc2C)cc1[N+](=O)[O-] | - | - | - | - | 8.5µM | -
O=C(COC(=O)c1ccco1)c1ccc(F)cc1 | - | . | . | - | 2.7µM | ?
Cc1ccc(C)c(/C=N/Nc2ccccn2)c1 | - | - | - | - | ? | -
O=C(NC(=S)Nc1ccc(F)c([N+](=O)[O-])c1)c1ccccc1F | - | - | - | - | ? | -
COc1ccc(/C=C/C(=O)c2ccc(OC)cc2OC)cc1 | - | . | . | - | 12µM | -
O=c1[nH]c2ccc(F)cc2[nH]c1=O | - | - | - | - | - | -
O=C(CSc1nnc(-c2ccccn2)o1)Nc1ccccc1F | 0.79µM | . | . | 0.45µM | - | ?
CCN(CC)S(=O)(=O)c1ccc2c(c1)c(=O)c(C(=O)NCc1ccccc1Cl)cn2C | . | . | - | . | - | .
CCS(=O)(=O)N1CCCc2cc(C(=O)Nc3cccc(C(C)=O)c3)ccc21 | . | . | . | . | - | .
CCn1nc(C)c2c(-c3ccccc3)cc(=O)n(C(C)C(=O)Nc3ccc(OC)c(OC)c3)c21 (centres undefined) | . | . | . | . | - | .
Cc1ccc(SCCN2CCN(CCc3ccccc3)CCC2=O)cc1 | - | . | . | - | - | -
Cc1ccc(C2CC(=O)n3nc(-c4ccc(F)cc4)nc3S2)cc1 (centres undefined) | . | . | - | . | - | .
O=C(Nc1nc2ccccc2s1)c1ccc(F)cc1 | 0.32µM | - | . | 0.71µM | 1.1µM | 2.6µM
O=C(N/N=C/c1cc(Cl)ccc1O)c1ccc(Br)cc1 | - | - | - | - | ? | -
Cc1cc(/C=C(\C#N)c2nnc(N3CCOCC3)n2-c2ccccc2)c(C)n1-c1ccccc1 | - | - | - | - | 17µM | -
COc1ccccc1CNC(=O)C1CCN(S(=O)(=O)c2c(C)noc2/C=C/c2c(C)cc(C)cc2C)CC1 | . | . | . | . | - | .
CCc1ccccc1-n1c(SCC(=O)Nc2ccc3c(c2)OCCO3)nc2[nH]ncc2c1=O | - | - | - | - | 16.9µM | ?
SMILES | Rab9 promoter act | Luc counter | SMN2 splice enh | NPC1 prom act | FLuc modulator | ELG1 genotox
Cc1cccc(Cn2c(=O)n(Cc3ccc(C(=O)NC4CCN(Cc5ccccc5)CC4)cc3)c(=O)c3ccccc32)c1 | . | . | - | . | - | .
O=C(CCC1N=C2c3ccccc3N=C(SCc3cccc(F)c3)N2C1=O)NCc1cccs1 (centres undefined) | . | . | . | . | - | .
O=C(Cc1cccs1)Nc1ccccc1C(=O)O | ? | - | 10µM | - | 15µM | ?
COc1ccc(C)cc1NC(=O)CCS(=O)(=O)c1cc2c3c(c1)CCN3C(=O)CC2 | . | . | . | . | - | .
Cc1cc(C)cc(NC(=S)Nc2cccc3ccccc23)c1 | 2.5µM | . | . | 2.5µM | 21µM | ?
Cc1cc(C)n(-c2ccc(C(=O)Nc3sccc3C(N)=O)cc2)n1 | ? | - | 13µM | ? | 6.7µM | ?
CC(C)(C)OC(=O)N1CCC[C@H]1C(O)(c1ccccc1)c1ccccc1 | . | - | - | . | . | .
